NS1 inh = qHTS Assay for Inhibitors of Influenza NS1 Protein Function; Potency, µM (top dose mostly 46.1 µM), without a hit: top-dose activity, positive = more growth; actives 0.4% (n = 270,000); calls by dose curve; further: potency means the concentration at half of the fitted maximal effect; actives are rising curves; nearly all actives have a fitted effect of over 50% in size
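OD600 was taken as the measure of yeast growth restored by compound in an NS1-expressing S. cerevisiae strain. Cells had been washed out of glucose medium and diluted 1:100 into galactose -URA medium, pH 6.0.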
Pf growth 96h = Primary qHTS for delayed death inhibitors of the malarial parasite plastid, 96 hour incubation; Potency, µM (titrated, usually from 28.7 µM), inactives show at the highest dose activity change, negative = inhibition, hits mostly inhibitors; AID 504834, 2011; P. falciparum luciferase reporter growth, 96 h; actives 6.9% (n = 320,000); further: potency means the concentration at half of the fitted maximal effect; on the % scale 0 is the no-effect control and ±100 the full control effect
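P. falciparum expressing integrated firefly luciferase, in erythrocytes at 2% hematocrit, 0.05% parasitemia, incubated with compounds 96 h at 37 C, 5% CO2. Growth inhibition read as loss of luminescence; two-generation exposure targets delayed-death apicoplast inhibitors.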
Cycloheximide cs = Cycloheximide Counterscreen for Small Molecule Inhibitors of Shiga Toxin | cell reporter, cycloheximide protein synthesis inhibition counterscreen | max response, % | actives 12% (n = 300,000); in the data active means max response mostly above about 13%, no sharp cut-off; inactive means mostly below about 14%; further: read at 38.3 µM for the half of the compounds with a filed dose; 0% is about no effect
Shiga inhibitor = A qHTS for Small Molecule Inhibitors of Shiga Toxin | actives 9.2% (n = 290,000) | inhibition, % at 38.7 µM | Vero cells, Shiga toxin protein synthesis inhibition reporter; in the data active means inhibition mostly above about 28%, no sharp cut-off; inactive means mostly below about 43%; further: 0% is about no effect
Pf growth 48h = Primary qHTS for delayed death inhibitors of the malarial parasite plastid, 48 hour incubation; AID 504832, 2011; actives 5.9% (n = 310,000); Potency, µM (series often up to 28.7 µM), for inactives: top-dose activity change, negative = inhibition, most hits filed as inhibitors; P. falciparum luciferase growth in erythrocytes, 48 h; further: potency means the concentration at half of the fitted maximal effect; on the % scale 0 is the no-effect control and ±100 the full control effect
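Firefly luciferase activity from engineered P. falciparum reports growth; inhibitors lower the luminescent signal. Cultures contained 2% hematocrit erythrocytes at 0.1% final parasitemia.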
Numbers without * were called inactive; i = inactive; u = inconclusive; x = not tested or not shown; + = active, no number; [ ] = remark or other dose. Sampled rows, rich in hits. Any-hit rate of the full collection: about 21%. Unless noted, the call rests on the fitted dose curve; in most records, active means well fitted inhibition curve with a large enough effect; inconclusive means small, poorly fitted or top-dose-only effect, or another doubt; inactive means no such curve, though single readings can be large or run the other way.

SMILES | NS1 inh | Pf growth 96h | Cycloheximide cs | Shiga inhibitor | Pf growth 48h
COc1ccc(C2C(C(=O)Nc3cccc(C)n3)c3ccccc3C(=O)N2C)cc1 (centres undefined) | 0% | 3.7µM* | -6 | -38 | u
O=S(=O)(Nc1ccc(Cc2ccncc2)cc1)c1ccc(Br)cc1 | 9% | u | -4 | -11 | u
Cc1ccc2c(c1)N(C(=O)CCC(=O)NCc1cccc(Cl)c1)CC(C)O2 (centres undefined) | -12% | -32% | -2 | 10 | u
O=C1c2ccccc2C2(c3ccccc3)NCCCN12 (centres undefined) | -2% | 38% | -5 | 16 | 10%
Clc1cccc(C(c2ccc3nc[nH]c3c2)n2ccnc2)c1 (centres undefined) | x | 5.4µM* | x | x | 13µM*
COc1ccccc1N(CCC#N)C(=O)COC(=O)CCC(=O)c1ccc(F)cc1 | x | -3% | x | x | -10%
CC(C)c1ccc(CN2CCN(C(=O)CCl)CC2)cc1 | x | u | 3 | 10 | u
CCOc1ccc(NC(=O)Nc2cccc(C(=O)O)c2)cc1 | x | 31% | -1 | -11 | 24%
CN(Cc1c[nH]c2ccccc12)C1CCCCC1 | 0% | 1% | -5 | -12 | -16%
CCC1CCCCN1C(=O)c1cc(-c2ccc(Cl)c(Cl)c2)on1 (centres undefined) | -77% | 78% | 39* | 94* | -10%
NC(=S)NN=C1C2CC3CC(C2)CC1C3 | x | u | 11 | 1 | u
CCCCN(CC)c1nc(N)c(C#N)c(CC#N)c1C#N | 8% | 3.3µM* | 0 | -12 | x
Oc1ccc(Cl)cc1CNCc1ccc(F)cc1 | x | 5.2µM* | x | x | 5.2µM*
Cc1ccnc(NC(=O)C2CCCN(c3ncnc4c3nc3n4CCCCC3)C2)c1 (centres undefined) | 9% | 10µM* | 9 | -10 | -3%
O=C1N/C(=C\c2ccc(O)cc2)C(O)=C1C=NCc1ccccc1 | -6% | 12% | 16* | 14 | u
N#Cc1nc(Cc2ccccc2)oc1NCCN1CCOCC1 | 5% | 22% | 26 | 32 | 11%
CCOc1ccc(N(C(=O)c2cnsn2)C(C(=O)NC2CCCCC2)c2ccncc2)cc1 (centres undefined) | -2% | 1.2µM* | 2 | -6 | u
Cc1ccc(-n2c(C)nnc2SCC(=O)NNC(=O)c2ccco2)cc1 | x | u | 6 | 17 | u
CCOC(=O)CSc1nc2sc3c(c2c(=O)n1-c1ccc(OC)cc1)CCN(C)C3 | 7% | 1.5µM* | -3 | -3 | 1.9µM*
COc1ccc(C(=O)N/C(=C\c2cn(S(=O)(=O)N(C)C)c3ccccc23)C(=O)N2CCN(C)CC2)cc1 | -12% | 14% | 0 | -7 | u
O=C(CSc1ncnc2ccccc12)NCC(=O)c1ccccc1 | x | u | 16 | 18 | 40%
Cc1ccc(NC(=O)CNc2cccc(S(=O)(=O)N3CCOCC3)c2)cc1F | x | 6.6µM* | x | x | 10µM*
O=C(Nc1ccc2c(c1)OCCO2)c1ccc(Cl)c(Cl)c1 | -3% | u | 45* | 84* | 203%
c1ccc(CSc2nnnn2-c2ccccc2)cc1 | 1% | 38% | 10 | 4 | x
COc1ccc(C2c3[nH]c4ccccc4c3CCN2C(=O)c2ccc(=O)n(C)n2)c(F)c1 (centres undefined) | 12% | -3% | 26* | 34 | u
SMILES | NS1 inh | Pf growth 96h | Cycloheximide cs | Shiga inhibitor | Pf growth 48h
Cc1c(N2C(=O)C3C4C=CC(C4)C3C2=O)c(=O)n(-c2ccccc2)n1C (centres undefined) | 11% | 0% | 8 | 18 | 26%
CN1C(=O)N(C)C(=O)C2(Cc3c(nc4ccccn4c3=O)N3CCC(Cc4ccccc4)CC32)C1=O (centres undefined) | -51% | -15% | -7 | -8 | u
Cc1ccccc1NC(=O)NCCc1ccc(Cl)cc1 | -1% | 28% | 7 | 22 | u
CCC(=O)c1ccc(OC(=O)N(C)c2ccccc2)cc1 | -10% | 4% | 26* | 75 | 56%
CCN(CC)S(=O)(=O)c1ccc(N2CCOCC2)c(NC(=O)COc2ccccc2C#N)c1 | 1% | u | -5 | 25 | 12µM*
COc1ccc(-c2ccc3c(c2)S(=O)(=O)c2cccc(C(=O)NC4CCCC4)c2C3=O)cc1OC | x | 40% | x | x | 26%
N#Cc1nc(COc2ccccc2Cl)oc1NCc1cccnc1 | u | -13% | 14 | 38* | -7%
COc1ccc2oc(=O)c(C(=O)NCc3ccco3)cc2c1 | -7% | 13% | 25* | 85* | 15%
COc1ccc(NC(=O)c2nc(C)c(C3(C)CC(c4ccccc4)=NO3)s2)cc1 (centres undefined) | 1% | u | -1 | 22 | u
O=C(NCCC1=CCCCC1)c1cnc2n(c1=O)CCS2 | -9% | -10% | 41* | 41* | 95%
Nn1c(SCC(=O)Nc2nc3ccccc3s2)nncc1=O | 7% | 55% | 23* | 40 | 13%
COc1ccc(S(=O)(=O)N(CC(=O)NCc2ccncc2)c2ccc(C)cc2)cc1Br | -15% | -22% | -6 | -6 | 1%
O=C(O)c1cc(C2CC2)nn1-c1ccccc1 | 0% | 35% | -1 | -10 | x
COc1ccc2cc3c(N)c(C(=O)NCc4ccco4)sc3nc2c1 | u | u | 11 | 42* | -86%
CCOC(=O)c1ccc(OS(=O)(=O)c2ccccc2)c(OC)c1 | -3% | 351% | 50* | + | 198%
COc1ccc(C(=O)OCC(=O)N(C)C2CCS(=O)(=O)C2)cc1S(=O)(=O)N1CCCc2ccccc21 (centres undefined) | x | 32% | 20* | 41 | 36%
O=C(CSc1nnc(-c2ccco2)c(-c2ccco2)n1)Nc1ccccc1 | u | 1% | 31* | 27 | 2%
CC(C)(C)c1ccc(C(=O)Nc2nnc(C3=COCCO3)o2)cc1 | -7% | 9.3µM* | -1 | -2 | 15µM*
Cc1ccc(NC(=O)Cc2c[nH]c3ccccc23)cc1S(=O)(=O)N1CCCCCC1 | 23% | 12µM* | -1 | -6 | 13µM*
COC(C(=O)C(O)C(C)O)C1Cc2cc3cc(OC4CC(OC5CC(O)C(OC)C(C)O5)C(OC(C)=O)C(C)O4)c(C)c(O)c3c(O)c2C(=O)C1OC1CC(OC2CC(OC3CC(C)(O)C(OC(C)=O)C(C)O3)C(O)C(C)O2)C(O)C(C)O1 (centres undefined) | x | u | x | x | 0.12µM*
CN1CCN(C(=O)c2cnn3c(C(F)(F)F)cc(-c4ccc5c(c4)OCO5)nc23)CC1 | 1% | -28% | 5 | -15 | -25%
Cc1nnc(N/N=C/c2ccccc2F)n1N | -32% | 4% | 11 | -6 | 27%
Oc1ccc(NCc2ccccc2OCc2ccccc2F)cc1 | -50% | u | -2 | 5 | 10µM*
C=CCSc1nc2c(cnn2-c2ccccc2)c(=O)n1N | -40% | 221% | 53* | 63* | 173%
COc1ccccc1N1CCN(C2CCCN(S(=O)(=O)c3ccccc3)C2)CC1 (centres undefined) | 4% | -28% | 1 | -4 | -14%
Cc1nc(C(=O)Nc2ccccc2)sc1C1(C)CC(c2cccnc2)=NO1 (centres undefined) | -3% | 91% | 25* | 42* | 67%
Cn1c(-c2cc(Br)ccc2O)n[nH]c1=S | -14%[9.22 µM] | x | -2 | -4 | 17%

Bioassay records as filed in PubChem BioAssay.
